Test results taken from the supplement of paper PMC11732987, “Enantioselective OTUD7B fragment discovery through chemoproteomics screening and high-throughput optimisation” (Communications Chemistry, 2025).

How the values were obtained:
Test in all cases: log2 ratio of Biotin-Ahx-Ub-VS probe labelling (fragment/DMSO); higher = less target engagement (more negative = stronger competition), active = hit call of the paper (q ≤ 0.05, log2 ratio ≤ -1)
Settings in all cases: compound concentration: 200 uM; treatment time: 3 h
USP19 = biological target: T1, USP19 (UniProt O94966)
T1 sequence (whole entry): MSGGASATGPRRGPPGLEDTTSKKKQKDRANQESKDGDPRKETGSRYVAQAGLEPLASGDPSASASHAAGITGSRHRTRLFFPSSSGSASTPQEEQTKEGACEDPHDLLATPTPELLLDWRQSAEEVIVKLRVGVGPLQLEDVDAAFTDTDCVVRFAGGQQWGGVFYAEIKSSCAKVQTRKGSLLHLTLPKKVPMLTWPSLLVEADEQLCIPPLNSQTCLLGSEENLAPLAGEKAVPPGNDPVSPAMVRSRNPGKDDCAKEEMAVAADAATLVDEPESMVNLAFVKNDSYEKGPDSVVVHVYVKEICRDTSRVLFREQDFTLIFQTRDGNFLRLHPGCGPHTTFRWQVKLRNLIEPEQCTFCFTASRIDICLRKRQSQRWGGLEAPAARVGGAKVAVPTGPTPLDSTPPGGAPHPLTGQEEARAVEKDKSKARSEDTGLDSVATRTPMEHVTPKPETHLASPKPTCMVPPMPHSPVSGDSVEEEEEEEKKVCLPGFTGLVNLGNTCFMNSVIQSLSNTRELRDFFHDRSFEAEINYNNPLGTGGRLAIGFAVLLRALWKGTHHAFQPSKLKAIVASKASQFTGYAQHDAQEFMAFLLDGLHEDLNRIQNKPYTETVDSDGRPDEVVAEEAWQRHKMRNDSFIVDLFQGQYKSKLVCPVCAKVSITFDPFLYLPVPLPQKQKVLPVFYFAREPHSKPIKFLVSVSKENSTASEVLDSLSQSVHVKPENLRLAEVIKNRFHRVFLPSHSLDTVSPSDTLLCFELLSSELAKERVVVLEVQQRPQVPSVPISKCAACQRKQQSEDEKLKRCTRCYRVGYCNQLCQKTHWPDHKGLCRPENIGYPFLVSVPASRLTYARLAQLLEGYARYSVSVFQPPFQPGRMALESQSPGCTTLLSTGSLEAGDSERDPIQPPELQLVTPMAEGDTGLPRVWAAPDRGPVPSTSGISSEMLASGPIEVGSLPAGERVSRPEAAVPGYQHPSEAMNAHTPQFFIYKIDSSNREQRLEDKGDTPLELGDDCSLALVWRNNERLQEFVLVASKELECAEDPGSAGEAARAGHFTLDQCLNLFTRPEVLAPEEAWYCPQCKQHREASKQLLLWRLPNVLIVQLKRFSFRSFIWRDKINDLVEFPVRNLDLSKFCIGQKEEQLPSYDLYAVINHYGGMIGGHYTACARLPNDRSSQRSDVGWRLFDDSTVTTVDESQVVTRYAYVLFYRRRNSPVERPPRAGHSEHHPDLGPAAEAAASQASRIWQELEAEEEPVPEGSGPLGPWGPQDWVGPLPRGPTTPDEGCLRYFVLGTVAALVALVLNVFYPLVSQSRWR
Outline: (§1)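 Labelling with Biotin-Ahx-Ub-VS (0.5 µM final, 1 h) followed a 3 h triplicate treatment of HEK293T lysate (495 µg per sample, Tris/CHAPS/IGEPAL buffer with protease inhibitors) with fragment at 200 µM or vehicle. Labelled DUBs were NeutrAvidin-enriched, digested with LysC and trypsin, and run by diaPASEF LC-MS/MS. The values, average log2 fragment/vehicle ratios by unpaired t-test, come from global-median-normalised Spectronaut label-free quantities. Proteins with ≥2 unique peptides were used.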

USP22 = biological target: T2, USP22 (UniProt Q9UPT9)
T2 sequence (whole entry): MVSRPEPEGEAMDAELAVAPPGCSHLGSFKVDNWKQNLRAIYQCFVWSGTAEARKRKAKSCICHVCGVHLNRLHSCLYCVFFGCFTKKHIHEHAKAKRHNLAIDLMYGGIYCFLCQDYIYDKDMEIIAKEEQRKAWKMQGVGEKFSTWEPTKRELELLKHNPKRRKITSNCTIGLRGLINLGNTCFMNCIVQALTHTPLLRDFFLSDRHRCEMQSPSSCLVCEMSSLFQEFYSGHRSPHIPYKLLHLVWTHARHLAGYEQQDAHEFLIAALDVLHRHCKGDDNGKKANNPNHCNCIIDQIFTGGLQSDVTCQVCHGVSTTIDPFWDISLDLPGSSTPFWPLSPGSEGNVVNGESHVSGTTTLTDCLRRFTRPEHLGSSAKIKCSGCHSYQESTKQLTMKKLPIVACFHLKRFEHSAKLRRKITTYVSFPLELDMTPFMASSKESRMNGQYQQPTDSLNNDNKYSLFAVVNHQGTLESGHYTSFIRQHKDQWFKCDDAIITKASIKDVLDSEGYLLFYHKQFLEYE
Outline: as §1

USP24 = USP24 (UniProt Q9UPU5)
Outline: as §1

USP25 = biological target: T3, USP25 (UniProt Q9UHP3)
T3 sequence (whole entry): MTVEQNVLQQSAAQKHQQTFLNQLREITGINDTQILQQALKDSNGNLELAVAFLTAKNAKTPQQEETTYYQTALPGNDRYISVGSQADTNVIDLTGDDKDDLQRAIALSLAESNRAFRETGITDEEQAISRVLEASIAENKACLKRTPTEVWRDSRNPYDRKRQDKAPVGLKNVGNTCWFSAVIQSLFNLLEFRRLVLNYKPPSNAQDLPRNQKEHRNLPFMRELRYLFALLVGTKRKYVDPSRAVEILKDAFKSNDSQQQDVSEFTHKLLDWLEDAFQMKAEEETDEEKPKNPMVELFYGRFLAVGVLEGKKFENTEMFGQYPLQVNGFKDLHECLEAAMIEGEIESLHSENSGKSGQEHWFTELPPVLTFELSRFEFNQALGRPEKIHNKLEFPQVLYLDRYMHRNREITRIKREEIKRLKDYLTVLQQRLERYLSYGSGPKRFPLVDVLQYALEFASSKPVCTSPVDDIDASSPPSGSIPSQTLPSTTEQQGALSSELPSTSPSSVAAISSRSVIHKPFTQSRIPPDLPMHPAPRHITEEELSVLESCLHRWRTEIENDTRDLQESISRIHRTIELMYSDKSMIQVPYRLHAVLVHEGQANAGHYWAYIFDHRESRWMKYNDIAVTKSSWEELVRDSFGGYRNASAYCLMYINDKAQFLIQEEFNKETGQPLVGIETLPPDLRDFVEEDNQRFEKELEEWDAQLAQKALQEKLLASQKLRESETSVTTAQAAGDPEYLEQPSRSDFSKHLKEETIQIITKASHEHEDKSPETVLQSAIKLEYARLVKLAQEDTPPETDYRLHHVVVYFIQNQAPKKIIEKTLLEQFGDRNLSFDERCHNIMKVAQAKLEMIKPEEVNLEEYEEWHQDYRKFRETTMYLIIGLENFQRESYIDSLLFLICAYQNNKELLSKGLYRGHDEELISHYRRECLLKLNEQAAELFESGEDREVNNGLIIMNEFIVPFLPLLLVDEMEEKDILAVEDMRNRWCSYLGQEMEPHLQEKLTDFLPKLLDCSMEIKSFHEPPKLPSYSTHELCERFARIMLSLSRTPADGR
Outline: as §1

USP28 = biological target: T4, USP28 (UniProt Q96RU2)
T4 sequence (whole entry): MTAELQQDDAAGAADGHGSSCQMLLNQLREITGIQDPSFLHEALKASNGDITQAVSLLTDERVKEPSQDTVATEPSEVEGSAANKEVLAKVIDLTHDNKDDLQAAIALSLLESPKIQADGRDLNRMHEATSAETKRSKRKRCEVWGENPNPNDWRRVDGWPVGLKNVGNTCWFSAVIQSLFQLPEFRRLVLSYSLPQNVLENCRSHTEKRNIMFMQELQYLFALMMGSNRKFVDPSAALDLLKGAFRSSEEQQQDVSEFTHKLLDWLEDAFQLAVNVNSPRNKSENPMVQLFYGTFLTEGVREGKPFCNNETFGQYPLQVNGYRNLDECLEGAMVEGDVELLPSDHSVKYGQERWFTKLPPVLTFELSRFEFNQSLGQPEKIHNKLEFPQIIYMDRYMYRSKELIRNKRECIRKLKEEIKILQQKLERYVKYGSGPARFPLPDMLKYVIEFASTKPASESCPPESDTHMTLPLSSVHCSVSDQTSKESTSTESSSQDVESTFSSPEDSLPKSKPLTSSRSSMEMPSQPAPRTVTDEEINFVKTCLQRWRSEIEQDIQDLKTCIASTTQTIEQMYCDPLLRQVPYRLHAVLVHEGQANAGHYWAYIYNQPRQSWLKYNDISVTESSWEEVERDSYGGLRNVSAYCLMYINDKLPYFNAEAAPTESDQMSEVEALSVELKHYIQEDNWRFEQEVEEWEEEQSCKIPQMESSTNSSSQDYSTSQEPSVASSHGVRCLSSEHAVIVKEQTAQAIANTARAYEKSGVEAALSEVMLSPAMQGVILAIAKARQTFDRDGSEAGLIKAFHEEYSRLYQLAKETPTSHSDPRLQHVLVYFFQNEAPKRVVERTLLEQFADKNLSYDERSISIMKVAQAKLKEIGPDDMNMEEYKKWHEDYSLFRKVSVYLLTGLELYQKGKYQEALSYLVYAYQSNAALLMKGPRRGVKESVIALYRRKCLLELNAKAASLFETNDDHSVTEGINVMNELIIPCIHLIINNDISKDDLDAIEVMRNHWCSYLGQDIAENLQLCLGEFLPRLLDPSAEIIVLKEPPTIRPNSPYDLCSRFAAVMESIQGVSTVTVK
Outline: as §1

Measured: log2 ratio of Biotin-Ahx-Ub-VS probe labelling

USP24, sequence (Q9UPU5 whole entry): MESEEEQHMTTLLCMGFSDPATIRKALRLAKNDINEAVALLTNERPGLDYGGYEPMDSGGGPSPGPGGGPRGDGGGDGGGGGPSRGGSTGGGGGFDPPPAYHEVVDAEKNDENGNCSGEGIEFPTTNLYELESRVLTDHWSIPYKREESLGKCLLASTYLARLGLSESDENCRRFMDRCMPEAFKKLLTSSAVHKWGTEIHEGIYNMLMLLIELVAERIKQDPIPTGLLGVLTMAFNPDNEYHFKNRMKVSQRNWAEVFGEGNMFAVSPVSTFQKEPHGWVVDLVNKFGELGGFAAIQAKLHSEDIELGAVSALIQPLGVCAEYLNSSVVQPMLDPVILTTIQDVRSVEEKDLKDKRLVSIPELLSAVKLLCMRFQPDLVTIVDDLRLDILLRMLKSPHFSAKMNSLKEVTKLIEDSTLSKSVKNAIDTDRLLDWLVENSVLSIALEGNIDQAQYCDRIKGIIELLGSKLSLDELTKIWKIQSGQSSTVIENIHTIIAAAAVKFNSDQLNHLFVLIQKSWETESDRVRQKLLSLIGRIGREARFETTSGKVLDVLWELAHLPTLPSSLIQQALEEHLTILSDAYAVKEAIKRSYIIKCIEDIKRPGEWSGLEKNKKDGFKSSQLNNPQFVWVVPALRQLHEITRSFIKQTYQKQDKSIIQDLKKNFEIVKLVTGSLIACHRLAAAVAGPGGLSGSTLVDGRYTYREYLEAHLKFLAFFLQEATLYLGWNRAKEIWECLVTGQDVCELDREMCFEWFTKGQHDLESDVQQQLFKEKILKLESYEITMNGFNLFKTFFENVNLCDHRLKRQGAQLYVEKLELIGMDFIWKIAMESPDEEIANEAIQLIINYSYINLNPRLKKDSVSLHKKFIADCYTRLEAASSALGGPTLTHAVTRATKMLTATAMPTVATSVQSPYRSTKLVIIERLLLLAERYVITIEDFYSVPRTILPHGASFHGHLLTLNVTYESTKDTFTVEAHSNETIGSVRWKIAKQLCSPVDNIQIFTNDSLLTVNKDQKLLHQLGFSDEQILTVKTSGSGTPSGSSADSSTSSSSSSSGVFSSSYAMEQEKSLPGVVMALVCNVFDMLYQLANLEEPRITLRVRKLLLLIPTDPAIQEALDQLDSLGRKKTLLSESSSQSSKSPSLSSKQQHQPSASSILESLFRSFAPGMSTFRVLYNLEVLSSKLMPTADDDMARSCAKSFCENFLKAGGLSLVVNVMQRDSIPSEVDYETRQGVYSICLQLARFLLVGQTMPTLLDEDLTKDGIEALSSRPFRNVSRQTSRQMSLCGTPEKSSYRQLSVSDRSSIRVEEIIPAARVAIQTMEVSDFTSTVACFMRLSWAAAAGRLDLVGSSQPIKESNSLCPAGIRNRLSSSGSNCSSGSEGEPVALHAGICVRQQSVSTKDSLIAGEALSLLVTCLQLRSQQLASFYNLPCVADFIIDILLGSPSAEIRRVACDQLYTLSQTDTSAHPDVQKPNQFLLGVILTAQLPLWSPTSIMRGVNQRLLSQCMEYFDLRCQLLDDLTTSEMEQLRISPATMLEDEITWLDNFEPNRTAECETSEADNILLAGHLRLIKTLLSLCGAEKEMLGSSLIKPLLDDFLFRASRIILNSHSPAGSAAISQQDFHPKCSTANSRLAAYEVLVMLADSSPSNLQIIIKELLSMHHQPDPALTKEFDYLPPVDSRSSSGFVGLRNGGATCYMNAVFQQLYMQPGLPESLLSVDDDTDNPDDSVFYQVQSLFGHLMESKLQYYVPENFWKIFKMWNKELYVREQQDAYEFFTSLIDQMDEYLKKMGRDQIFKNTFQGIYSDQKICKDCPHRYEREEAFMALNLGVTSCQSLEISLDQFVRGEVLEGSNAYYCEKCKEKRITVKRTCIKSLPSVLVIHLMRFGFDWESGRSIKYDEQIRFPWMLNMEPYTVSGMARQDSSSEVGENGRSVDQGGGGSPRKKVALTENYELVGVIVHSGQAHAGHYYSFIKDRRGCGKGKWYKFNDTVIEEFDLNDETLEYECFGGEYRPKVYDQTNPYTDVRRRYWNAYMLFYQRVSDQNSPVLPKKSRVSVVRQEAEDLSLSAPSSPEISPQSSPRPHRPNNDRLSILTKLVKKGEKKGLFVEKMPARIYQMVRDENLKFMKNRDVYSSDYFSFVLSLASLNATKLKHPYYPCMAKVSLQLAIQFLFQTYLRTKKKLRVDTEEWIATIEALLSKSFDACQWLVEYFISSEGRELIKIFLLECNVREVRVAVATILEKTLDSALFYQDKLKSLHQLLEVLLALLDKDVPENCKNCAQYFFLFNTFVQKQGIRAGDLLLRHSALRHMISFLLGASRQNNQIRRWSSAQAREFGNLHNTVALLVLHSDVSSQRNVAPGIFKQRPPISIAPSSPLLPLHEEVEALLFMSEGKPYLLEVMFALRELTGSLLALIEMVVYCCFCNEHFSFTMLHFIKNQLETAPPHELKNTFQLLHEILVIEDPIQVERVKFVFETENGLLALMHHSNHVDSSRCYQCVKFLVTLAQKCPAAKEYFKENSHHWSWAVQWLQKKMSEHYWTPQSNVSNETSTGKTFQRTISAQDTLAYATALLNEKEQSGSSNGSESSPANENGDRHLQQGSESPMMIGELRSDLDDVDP

O=C(CCl)Nc1ccc(F)cc1F
inactive: USP19 -0.101 | USP22 -0.241 | USP24 -0.312 | USP25 -0.265 | USP28 -0.838
